In PubChem BioAssay one finds inhibition data, which are given here for 40 compounds.

Unmarked numbers belong to inactive results. The rule behind the calls is not given here.

The assay deals with Pantothenate synthetase (Mycobacterium tuberculosis (strain ATCC 25618 / H37Rv)) (UniProt P9WIL5). Briefly: Recombinant Mtb pantothenate synthetase (PanC) inhibitors, coupled enzyme, confirmatory (AID 375).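 Note: 0% = full reaction with vehicle and 100% = no enzyme background.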 The note with it: coupled enzyme assay; at 10 µM, stronger effect = higher value.
Pantothenate synthetase (Mycobacterium tuberculosis (strain ATCC 25618 / H37Rv)), sequence (P9WIL5 whole entry, looked up): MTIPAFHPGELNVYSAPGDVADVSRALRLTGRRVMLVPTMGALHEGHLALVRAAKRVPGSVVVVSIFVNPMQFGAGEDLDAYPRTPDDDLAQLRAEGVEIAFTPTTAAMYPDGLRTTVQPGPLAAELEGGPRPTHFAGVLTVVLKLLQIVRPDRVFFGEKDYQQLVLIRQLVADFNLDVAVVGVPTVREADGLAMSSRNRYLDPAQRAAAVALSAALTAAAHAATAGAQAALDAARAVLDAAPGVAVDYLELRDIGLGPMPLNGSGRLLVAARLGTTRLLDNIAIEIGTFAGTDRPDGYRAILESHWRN
With `COc1ccc(CC(=O)Nc2c3c(nn2-c2cccc(Cl)c2)CS(=O)C3)cc1` (stereo not given), the inhibition (commonly the change of the read-out against control, counted positive when it falls) is 7%.
With `COc1cc(OC)cc(C(=O)N2CCN(C(=O)c3ccc(OC)c(OC)c3)CC2)c1` the figure was 1%.
With `CCCC(=O)N(Cc1cc2ccccc2[nH]c1=O)c1ccccc1OC` the figure was 2%; with `O=C(CSc1nc2ccccc2o1)NC(=O)NCc1ccco1`, 0%.
With `CCOC(=O)c1c(C)[nH]c(C(=O)COC(=O)C2CC2C)c1C` (stereo not given) the figure was 0%; with `CCN1CCN(c2c(Cl)cccc2NC(=O)c2ccco2)CC1`, 9%; with `COc1ccc(NC(=O)CN(c2cc(C)cc(C)c2)S(=O)(=O)c2c(C)noc2C)cc1OC`, 0%.
Regarding `CC(C)(CSc1nncn1N)NS(=O)(=O)c1ccc(Cl)cc1`, the inhibition was 0%.
The value for `CCn1nc(C(=O)OCC(=O)c2cc(C)n(Cc3cccs3)c2C)c2ccccc2c1=O` was 1%; that for `O=C1C2CCCN2C(c2ccc(Cl)cc2)N1c1nccs1` (stereo not given) was 0%; that for `Cc1noc(C)c1CSc1nc2ccccc2s1` was 2%.
The value for `CCc1nnc(NC(=O)CSc2nnc(-c3ccccc3OC)n2-c2ccccc2)s1` was 4%; that for `COc1ccc(-c2nnc(SCC(=O)NC(C)c3ccccc3)o2)cc1` (stereo not given) was 0%; that for `COc1ccc(NC(=O)C(C)NS(=O)(=O)c2ccccc2)cc1Cl` (stereo not given) was 10%.
Regarding `Cc1nc2ccc(NC(=O)NCc3ccco3)cc2s1`, the inhibition is 0%.
As to `CSc1ccccc1NC(=O)C1CCCO1` (stereo not given), the inhibition is 7%.
With `COc1ccc(CN(C2CCCC2)S(=O)(=O)c2ccc(-n3cnnn3)cc2)cc1OC` the figure was 0%; with `O=C(CSc1nc2cc(S(=O)(=O)N3CCOCC3)ccc2o1)NC1CCCc2ccccc21` (stereo not given), 0%.
The value for `c1ccc2c(-c3nc(-c4ccncc4)no3)cccc2c1` was 0%; that for `Cc1ccc(CNC(=O)CCCn2c(=O)c3ccccc3n(CC(=O)NCc3ccco3)c2=O)cc1` was 0%.
For the compound `O=S(=O)(NCC1CCCO1)c1ccc2c(c1)OCCO2` (stereo not given), the inhibition is 0%.
The value for `CN1[C@@H](CC(=O)c2ccccc2)CCC[C@H]1C[C@H](O)c1ccccc1` was 8%; that for `CN(C(=O)c1ccncc1)C1CC(C)(C)N(O)C(C)(C)C1` was 0%.
In the case of `CC(=O)C1=C(O)C(=O)N(Cc2cccnc2)C1c1ccccc1` (stereo not given), the inhibition was 3%.
With `CCn1c(=O)c(C(=O)NCCc2ccccc2)c(O)c2ccccc21` the figure was 0%; with `Nn1c(SCC(=O)Nc2ccc(Oc3ccccc3)cc2)nnc1C1CC1`, 7%; with `CCCCOC(=O)Cn1c(=N)n(CCN2CCOCC2)c2ccccc21`, 0%.
`Cc1ccc(S(=O)(=O)NC(C)C(=O)Nc2ccc(C(N)=O)cc2)cc1` (stereo not given): the inhibition was 0%.
With `CN(C(=O)c1ccccn1)c1nnc(-c2cccnc2)s1` the figure was 6%; with `COc1ccc(S(=O)(=O)N(C)c2ccc(C(=O)N3CCOCC3)cc2)cc1`, 0%.
With `CC(C)OC(=O)CCCCCN1C(=O)CSC1=S` the figure was 1%; with `O=C(C1CCCCC1)N1CCC(c2nc3c(nnn3Cc3ccccc3Cl)c(=O)[nH]2)CC1`, 4%; with `Cc1nc(SCCC(=O)O)c2ccccc2n1`, 6%.
With `CCC(Sc1ccc2nnc(-c3ccc(F)cc3)n2n1)C(=O)OC` (stereo not given) the figure was 0%; with `CN=c1sc2ccccc2n1CC(O)COCc1ccco1` (stereo not given), 0%; with `CN(CC(=O)Nc1ccc2c(c1)OCCO2)S(=O)(=O)c1ccc(Br)s1`, 6%.
For the compound `O=C(Nc1cnn(Cc2ccc(F)cc2)c1)c1cnccn1`, the inhibition was 2%.
`CCCC(=O)Nc1cnc(NC(=O)c2cccc(F)c2)cc1C`: the inhibition is 0%.
The value for `COc1cc(NC(=O)C2C3C=CC(C3)C2C(=O)O)c(OC)cc1Cl` (stereo not given) was 0%.
As to `Cc1nn(C(=O)c2ccoc2C)c(N)c1-c1ccccc1`, the inhibition is 2%.
